FBPA Giardia inh: qHTS Assay for Inhibitors of Fructose-1,6-bisphosphate Aldolase from Giardia Lamblia; AID 2451, 2010; A8B2U2; purified Giardia FBPA; Potency, µM (titrated, usually from 59.6 µM), for the others: top-dose activity, negative = inhibition, hits mostly inhibitors; 0.71% of 290,000 active; further: potency means the concentration at half of the fitted maximal effect; on the % scale 0 is the no-effect control and ±100 the full control effect; nearly all actives have a fitted effect of over 55% in size
Target sequence (A8B2U2 whole entry, looked up): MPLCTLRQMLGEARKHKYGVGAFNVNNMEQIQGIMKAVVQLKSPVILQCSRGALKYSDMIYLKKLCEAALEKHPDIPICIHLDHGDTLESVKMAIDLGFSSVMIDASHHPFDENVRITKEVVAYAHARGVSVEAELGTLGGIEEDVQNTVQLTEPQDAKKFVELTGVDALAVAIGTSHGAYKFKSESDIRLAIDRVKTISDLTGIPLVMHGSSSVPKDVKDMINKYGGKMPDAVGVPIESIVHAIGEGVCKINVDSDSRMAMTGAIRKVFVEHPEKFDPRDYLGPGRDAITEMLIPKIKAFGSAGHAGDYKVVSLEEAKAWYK
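Giardia FBPA (40 nM reagent) was preincubated 10 min at RT with compound (up to 57.5 uM final), then substrate plus GAPDH/TPI/NAD/arsenate coupling system with diaphorase/resazurin was added; resorufin fluorescence (525/598 nm) was read after 20 min.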
NS1 inh: qHTS Assay for Inhibitors of Influenza NS1 Protein Function. AID 2326, 2010. Potency, µM (top dose mostly 46.1 µM), inactives show at the top dose activity, positive = more growth. 0.4% of 270,000 active; calls by dose curve; further: potency means the concentration at half of the fitted maximal effect; actives are rising curves; nearly all actives have a fitted effect of over 50% in size
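Growth recovery, yeast-based: influenza A NS1 expressed in S. cerevisiae causes slow growth, and suppressors are detected by OD600. The parent strain without NS1 is used as positive control.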
Pf growth 48h: Primary qHTS for delayed death inhibitors of the malarial parasite plastid, 48 hour incubation; Potency, µM (titrated, usually from 28.7 µM), for the others: at the top dose activity change, negative = inhibition, actives largely listed as inhibitors; AID 504832, 2011; P. falciparum luciferase growth in erythrocytes, 48 h; 5.9% of 310,000 active; further: potency means the concentration at half of the fitted maximal effect; on the % scale 0 is the no-effect control and ±100 the full control effect
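Luciferase-expressing P. falciparum in infected erythrocytes (2% hematocrit, 0.1% parasitemia final) in RPMI 1640/0.5% Albumax were exposed to compound for 48 hours at 37 C, 5% CO2; growth read as luminescence.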
Shiga toxin inh: A qHTS for Small Molecule Inhibitors of Shiga Toxin. Vero cells, Shiga toxin protein synthesis inhibition reporter. inhibition, % at 38.7 µM. 9.2% of 290,000 active. AID 2315, 2010; in the data active means inhibition mostly above about 28%, no sharp cut-off; inactive means mostly below about 43%; further: 0% is about no effect
Pf growth 96h: Primary qHTS for delayed death inhibitors of the malarial parasite plastid, 96 hour incubation; P. falciparum luciferase reporter growth, 96 h; Potency, µM (highest dose often 28.7 µM), without a hit: top-dose activity change, negative = inhibition, hits mostly inhibitors; 6.9% of 320,000 active; further: potency means the concentration at half of the fitted maximal effect; on the % scale 0 is the no-effect control and ±100 the full control effect
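P. falciparum expressing integrated firefly luciferase, in erythrocytes at 2% hematocrit, 0.05% parasitemia, incubated with compounds 96 h at 37 C, 5% CO2. Growth inhibition read as loss of luminescence; two-generation exposure targets delayed-death apicoplast inhibitors.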
CHX counter: Cycloheximide Counterscreen for Small Molecule Inhibitors of Shiga Toxin | AID 2314, 2010 | cell reporter, cycloheximide protein synthesis inhibition counterscreen | 12% of 300,000 active | max response, %; in the data active means max response mostly above about 13%, no sharp cut-off; inactive means mostly below about 14%; further: read at 38.3 µM for the half of the compounds with a filed dose; 0% is about no effect
* hit, by the source's call; i = inactive; ? = inconclusive; . = no result shown; + = active, no number. Hits are enriched below; roughly 21% of the tested compounds scored in any of these assays. Unless noted, the call rests on the fitted dose curve; in most records, active means well fitted curve in the direction sought with a large enough effect; inconclusive means small, poorly fitted or top-dose-only effect, or another doubt; inactive means no such curve, though single readings can be large; an effect the other way counts as inactive or inconclusive.

SMILES | FBPA Giardia inh | NS1 inh | Pf growth 48h | Shiga toxin inh | Pf growth 96h | CHX counter
CCc1nc2ccccc2[nH]1 | -4% | 8% | . | -5 | 0% | -2
O=C(Nc1cccc(F)c1)N1CC2(CCN(C(=O)c3cccc(F)c3)CC2)C1 | 1% | . | . | . | . | .
CCOC(=O)c1c(NC(=O)CC)sc(C(=O)N2CCCCC2)c1C | 0% | 4% | . | -10 | 13µM* | -4
CCn1c2ccccc2c2cc(CN3CCN(C(=O)c4ccco4)CC3)ccc21 | ? | 15% | ? | -12 | 8.3µM* | 5
COc1ccc2c(c1)CC(C(=O)Nc1ccc(Cl)cc1)/C(=N/O)O2 (centres undefined) | 8% | 3% | 26% | -1 | 28% | -1
Clc1nc2ccccc2cc1-c1nnn(-c2ccccc2)n1 | 11% | -5% | 270% | 59* | 439% | 46*
CN(Cc1c(F)cccc1Cl)C(=O)CNC(=O)c1cccs1 | . | 5% | 57% | 94* | ? | 39*
Cc1ccc(C)c(N2CCN(CC(=O)Nc3ccc([N+](=O)[O-])cc3C(=O)Nc3ccccc3F)CC2)c1 | -2% | 2% | ? | -14 | 2.3µM* | -6
COc1ccc(NC(=O)c2c(Cl)nc3ccccn23)cc1 | -8% | -17% | 147% | 74* | 103% | 32*
COc1ccc(OC(=O)CN2C(=O)C3C4CCC(C4)C3C2=O)cc1 (centres undefined) | 3% | -11% | 6% | -6 | ? | -1
CC(O)CNc1nc2sc3c(c2c(=O)n1Cc1ccco1)CCCCC3 (centres undefined) | -11% | 1% | ? | 36* | -4% | 25*
O=C(Cn1nnc2c(cnn2-c2ccc(F)cc2)c1=O)OC1CCCCC1 | 3% | -6% | 16% | 64 | . | 28*
C/C(=N/NC(=O)CNC(=O)c1cccc(F)c1)c1ccc2c(c1)CCCC2 | 4% | -2% | 28% | -26 | 17% | 3
O=C(Nc1ccc2c(c1)OCCO2)C1CCCN(S(=O)(=O)c2cccs2)C1 (centres undefined) | -10% | -7% | 7% | -7 | . | -2
O=C(COC(=O)c1cccs1)Nc1ccccc1 | -2% | -8% | -8% | 109* | -14% | 51*
Cc1ccc(-c2cn3cccnc3n2)cc1NC(=O)c1ccc(Br)o1 | 4% | -47% | -14% | -5 | ? | -2
COc1cccc(NC(=O)CN(C)C(=O)CN2C(=O)c3ccc([N+](=O)[O-])cc3C2=O)c1 | . | . | 10% | . | 8% | .
O=C(CN1C(=O)COc2ccccc21)c1ccc(Cl)cc1 | 3% | -4% | -3% | -8 | 10µM* | -8
S=c1nc(-c2sccc2OCc2ccc(Cl)cc2Cl)[nH][nH]1 | 26% | . | i | 7 | 2% | 1
CCc1ccccc1NC(=O)c1cc(S(=O)(=O)N(C)C)ccc1N1CCCC1 | . | 14% | ? | -27 | ? | -2
CCc1c2c(nc3cccc(OC)c13)OC(CC)C2 (centres undefined) | -24% | . | . | . | . | .
CCOC(=O)N1CCC(NC(=O)c2cc3c(-c4cccc(OC)c4)nn(C)c3s2)CC1 | 1% | 3% | 9.3µM* | -8 | . | -2
COC(=O)[C@@H]1C[C@@H]2CC[C@@H](O)C[C@@H]2N1Cc1ccc(C)s1 | -4% | . | . | . | . | .
Cc1cc(NC(=O)c2sc3ccccc3c2O)no1 | -10% | -102% | 125% | 82* | 303% | 62*
Cc1ccc(OCc2ccc(C(=O)NCc3cccnc3)cc2)cc1C | 0% | -12% | -1% | 52* | 21% | 33*
SMILES | FBPA Giardia inh | NS1 inh | Pf growth 48h | Shiga toxin inh | Pf growth 96h | CHX counter
CSCC(=O)N1CCCC(CNC(=O)c2ccccc2Cl)C1 (centres undefined) | 2% | 0% | 0% | 28 | 10% | 15*
Cc1ccccc1NC(=O)CSc1nnc(CNC(=O)c2ccco2)n1C | . | . | -2% | . | ? | .
Cc1cc([N+](=O)[O-])nn1CCC(=O)Nc1nccs1 | -2% | 5% | 31% | -9 | 59% | 1
CN(C(=O)COC(=O)c1cccc(S(=O)(=O)N2CCOCC2)c1)C1CCS(=O)(=O)C1 (centres undefined) | . | . | 25% | . | 22% | .
Nc1c(C(=O)c2ccccc2)sc2c1c(=O)[nH]c(=O)n2-c1ccccc1 | 5% | 0% | -15% | -4 | -2% | 12
Cc1ccccc1C(=O)NNc1ccc(-c2csnn2)cc1 | 3% | -35% | 1.9µM* | 5 | 13% | 2
Cc1ccc(C(=O)N[C@H](C(=O)Nc2sccc2C(N)=O)C(C)C)cc1 | -1% | 15% | -10% | 18 | ? | 18*
CCCN1CCN(C(=O)c2cc3c(s2)-c2ccccc2OC3)CC1 | 14% | -10% | 49% | 32* | 24% | 26*
Cc1nc2cc(Cl)c(Cl)cc2nc1C | -5% | -15% | 65% | + | . | 48*
CC(C)C(=O)Nc1nnc(SCc2cccc(F)c2)s1 | 1% | . | -6% | 49* | -3% | 14*
CC(C)Oc1ccc(C(=O)NC2CCCCC2)cc1 | -2% | 4% | 127% | 65 | . | 47*
O=C1CC(N2CCN(C(c3ccccc3)c3ccccc3)CC2)C(=O)N1Cc1ccc(N2CCCC2=O)cc1 (centres undefined) | . | -18% | 9.3µM* | 5 | 15µM* | 9
CCOC(=O)c1c(/N=C/c2cccc(C)c2O)sc2c1CCN(C)C2 | 0% | 3% | ? | -7 | 1.7µM* | -3
CC(C)(C)c1cc(NCCCn2ccnc2)n2ncc(-c3ccc(Cl)cc3)c2n1 | 1% | -39% | ? | 87* | ? | 58*
CCN(CC)S(=O)(=O)c1ccc2[nH]c(=O)cc(C(=O)NCC3CCCO3)c2c1 (centres undefined) | . | . | ? | . | 21% | .
CCn1cc(S(=O)(=O)Nc2ncccn2)cn1 | . | 6% | 4% | -16 | 5% | -3
CCc1cc(C(=O)NNC(=S)Nc2cc(C)ccc2C)cs1 | 5% | 0% | 27% | 20 | ? | 5
C=CCNC(=O)Nc1ccc2nc(C)sc2c1 | 2% | -36% | 62% | 24 | ? | 14
COc1cc(O)cc2c1C(=O)OC(C)CCCC(=O)CCC/C=C\2 (centres undefined) | 5% | 14% | 23% | -12 | 3% | 3
CCN(CC)C(=S)SCC(=O)Nc1ccc(F)cc1 | -6% | -52% | 0% | 12 | 39% | 14
